According to PubChem BioAssay (EPA / NIEHS):
Several values for one entry are separate records, joined by “and”; a condition that tells them apart may be missing. Equal values may be shown once. Activity calls are given as the source filed them. How the source made its calls: active means hit-call score of the fitted dose curve at least 0.9, where 1 is the maximum; inactive means score below 0.9.

Columns and labels:
[1] = ATG_DR4_LXR_CIS: Attagene CIS-FACTORIAL HepG2 Assay for human Liver X Receptor (LXR), DR4 submotif (AID 2282929); conditions: HepG2 Attagene DR4 cis-reporter, mRNA transcription; AC50: actives raise or lower the signal unless noted; outcome: actives raise or lower the signal unless noted
Procedure, shortened: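 Readout: reporter transcript fluorescence after RT-PCR and capillary electrophoresis, fitted bidirectionally against DMSO controls. Human HepG2 liver cells carried transiently transfected multiplexed reporter constructs; endogenous transcription factor activity measured 24 h post-dosing.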

[2] = biological target: Aryl hydrocarbon receptor (Homo sapiens) (UniProt P35869); experiment: ATG_Ahr_CIS: Attagene CIS-FACTORIAL HepG2 Assay for human Aryl Hydrocarbon Receptor (Ahr) (AID 2282930); conditions: HepG2 AhR cis-factorial reporter transcription; actives raise or lower the signal
Sequence of Aryl hydrocarbon receptor (Homo sapiens) (P35869 whole entry, looked up): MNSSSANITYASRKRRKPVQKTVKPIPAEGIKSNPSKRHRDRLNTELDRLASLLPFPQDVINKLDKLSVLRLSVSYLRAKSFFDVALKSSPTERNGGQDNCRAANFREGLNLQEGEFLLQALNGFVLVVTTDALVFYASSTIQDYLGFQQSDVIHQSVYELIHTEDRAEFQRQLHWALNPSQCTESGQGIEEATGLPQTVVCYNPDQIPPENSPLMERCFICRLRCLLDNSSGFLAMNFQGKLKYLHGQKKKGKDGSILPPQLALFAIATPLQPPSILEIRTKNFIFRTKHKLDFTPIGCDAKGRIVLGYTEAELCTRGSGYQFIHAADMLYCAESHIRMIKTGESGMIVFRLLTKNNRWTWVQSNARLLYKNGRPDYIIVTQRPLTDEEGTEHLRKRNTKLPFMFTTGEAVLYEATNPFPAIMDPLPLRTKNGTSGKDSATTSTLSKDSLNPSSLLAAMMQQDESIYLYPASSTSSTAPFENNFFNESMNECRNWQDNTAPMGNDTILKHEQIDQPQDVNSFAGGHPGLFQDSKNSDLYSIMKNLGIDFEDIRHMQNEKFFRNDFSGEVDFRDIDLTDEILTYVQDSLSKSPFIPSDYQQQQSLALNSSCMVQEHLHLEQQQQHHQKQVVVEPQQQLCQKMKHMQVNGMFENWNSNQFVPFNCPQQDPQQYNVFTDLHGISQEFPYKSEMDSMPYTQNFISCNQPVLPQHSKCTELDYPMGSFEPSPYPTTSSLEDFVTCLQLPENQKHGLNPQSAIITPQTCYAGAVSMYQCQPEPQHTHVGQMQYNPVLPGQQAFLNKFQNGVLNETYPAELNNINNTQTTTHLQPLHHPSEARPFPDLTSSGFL
Procedure, shortened: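 Values derive from bidirectional fitting against DMSO negative control. Underlying signal: cis-element reporter mRNA in transiently transfected HepG2, harvested 24 h post-dose and measured by RT-PCR plus capillary electrophoresis.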

[3] = ATG_AP_1_CIS: Attagene CIS-FACTORIAL HepG2 Assay for human Activator Protein 1 (AP-1) (AID 2282931); conditions: HepG2 Attagene cis-factorial AP-1 reporter mRNA; actives raise or lower the signal
Procedure, shortened: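 Reporter transcripts were measured 24 h after dosing by RT-PCR and capillary electrophoresis of fluorescent fragments. Cells: HepG2 carrying transfected cis-regulated reporter constructs reading endogenous factor activity. Gain or loss fitted against DMSO.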

[4] = ATG_AP_2_CIS: Attagene CIS-FACTORIAL HepG2 Assay for human Activator Protein 2 (AP-2) (AID 2282932); conditions: HepG2 AP-2 cis-reporter, Attagene transcription factor profiling; AC50: actives raise or lower the signal unless noted; outcome: actives raise or lower the signal unless noted
Procedure, shortened: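 Cells (HepG2) transfected with promoter-driven reporter constructs, treated 24 h. Total RNA reverse-transcribed, reporter cDNA PCR-amplified, FAM-labelled by primer extension, digested, resolved by capillary electrophoresis. Activity fitted both directions versus DMSO.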

[5] = ATG_BRE_CIS: Attagene CIS-FACTORIAL HepG2 Assay for human Bone Morphogenetic Protein (BMP) Response Element (BRE) (AID 2282933); conditions: HepG2 BMP response element reporter, Attagene transcription factor profiling; actives raise or lower the signal
Procedure, shortened: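 Endogenous transcription factor activity at a BMP response element was monitored in transfected HepG2 cells 24 h after dosing. Fluorescent RT-PCR products were resolved by capillary electrophoresis, and activity was fitted in both directions versus DMSO.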

[6] = biological target: Retinoic acid receptor alpha (Homo sapiens) (UniProt P10276); experiment: ATG_DR5_RAR_CIS: Attagene CIS-FACTORIAL HepG2 Assay for human Retinoic Acid Receptor Alpha (RARE), DR5 submotif (AID 2282934); conditions: HepG2 Attagene cis-factorial RARE DR5 reporter, mRNA; actives raise or lower the signal
Sequence of Retinoic acid receptor alpha (Homo sapiens) (P10276 whole entry, looked up): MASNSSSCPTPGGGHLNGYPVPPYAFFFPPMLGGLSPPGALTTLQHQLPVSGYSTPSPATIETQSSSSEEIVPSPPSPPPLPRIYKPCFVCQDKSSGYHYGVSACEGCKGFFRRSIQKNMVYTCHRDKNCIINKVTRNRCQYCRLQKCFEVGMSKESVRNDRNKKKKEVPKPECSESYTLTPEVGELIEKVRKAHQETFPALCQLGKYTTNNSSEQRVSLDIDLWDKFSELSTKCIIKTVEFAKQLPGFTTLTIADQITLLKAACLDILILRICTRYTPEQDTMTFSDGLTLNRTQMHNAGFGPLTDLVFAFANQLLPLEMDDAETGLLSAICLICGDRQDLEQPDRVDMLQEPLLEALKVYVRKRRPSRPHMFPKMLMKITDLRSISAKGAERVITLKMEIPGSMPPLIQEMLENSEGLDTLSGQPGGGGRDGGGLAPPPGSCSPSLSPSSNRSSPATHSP
Procedure, shortened: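 Endpoint fitted in both directions relative to DMSO as negative control. It reflects DR5 cis-element reporter mRNA induction in transiently transfected HepG2 cells, measured 24 h after dosing through RT-PCR and fluorescent capillary electrophoresis.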

[7] = biological target: Transcription factor E2F1 (Homo sapiens) (UniProt Q01094); experiment: ATG_E2F_CIS: Attagene CIS-FACTORIAL HepG2 Assay for human E2F Transcription Factor 1 (AID 2282935); conditions: HepG2 Attagene cis-reporter, E2F reporter RNA transcripts; actives raise or lower the signal
Sequence of Transcription factor E2F1 (Homo sapiens) (Q01094 whole entry, looked up): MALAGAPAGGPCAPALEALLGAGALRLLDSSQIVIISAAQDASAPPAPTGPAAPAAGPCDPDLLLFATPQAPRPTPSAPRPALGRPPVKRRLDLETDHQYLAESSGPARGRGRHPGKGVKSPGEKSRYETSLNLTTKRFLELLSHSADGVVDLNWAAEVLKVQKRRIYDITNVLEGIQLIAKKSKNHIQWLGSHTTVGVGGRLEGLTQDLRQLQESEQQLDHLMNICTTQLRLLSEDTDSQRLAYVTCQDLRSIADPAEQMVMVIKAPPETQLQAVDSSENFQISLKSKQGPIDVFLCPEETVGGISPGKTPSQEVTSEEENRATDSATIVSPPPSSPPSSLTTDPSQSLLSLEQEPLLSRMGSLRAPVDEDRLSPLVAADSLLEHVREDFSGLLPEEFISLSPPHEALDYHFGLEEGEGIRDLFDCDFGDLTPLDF
Procedure, shortened: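 First, HepG2 cells were transfected with reporter transcription units. Next, they were dosed for 24 h. Then RNA was isolated, converted to cDNA, PCR-amplified, FAM-labeled, HpaI-digested and analyzed by capillary electrophoresis.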

[8] = ATG_E_Box_CIS: Attagene CIS-FACTORIAL HepG2 Assay for human Enhancer Box (E-box) (AID 2282936); conditions: HepG2 E-box cis-reporter transcription, actives raise or lower the signal
Procedure, shortened: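 Endogenous transcription factor activity was sensed in human HepG2 liver cells through transfected cis-promoter reporter units. After 24 h of dosing, total RNA was reverse-transcribed and reporter cDNA resolved by capillary electrophoresis.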

[9] = ATG_M_61_CIS: Attagene CIS-FACTORIAL HepG2 Assay for M61 Transcription Factor (Internal Marker) (AID 2282937); conditions: HepG2 Attagene CIS-FACTORIAL M61 internal marker reporter; actives raise or lower the signal
Procedure, shortened: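 Readout: fluorescent reporter mRNA fragments resolved by capillary electrophoresis after RT-PCR. Transiently transfected human HepG2 cells carried MRTU constructs reporting endogenous TF activity; 24 h chemical exposure; gain or loss of signal fitted relative to DMSO.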

[10] = ATG_EGR_CIS: Attagene CIS-FACTORIAL HepG2 Assay for human Early Growth Response 1 (EGR1) (AID 2282938); conditions: HepG2 Attagene CIS-FACTORIAL EGR reporter mRNA; actives raise or lower the signal
Procedure, shortened: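 Read-out: fluorescent reporter-mRNA fragments resolved by capillary electrophoresis after RT-PCR, 24 h post-dose in transiently transfected HepG2. Endogenous transcription-factor activity reported via cis-element-regulated reporter units; gain or loss fitted relative to DMSO.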

[11] = ATG_M_19_CIS: Attagene CIS-FACTORIAL HepG2 Assay for M19 Transcription Factor (Internal Marker) (AID 2282939); conditions: HepG2 Attagene CIS-FACTORIAL M19 internal marker reporter; actives raise or lower the signal
Procedure, shortened: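 Background-control endpoint from a multiplexed HepG2 reporter panel. Cells carrying cis-regulated reporter constructs are treated 24 h, then reporter transcripts are amplified, fluorescently labelled and sized by capillary electrophoresis. DMSO defines baseline.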

[12] = ATG_ERE_CIS: Attagene CIS-FACTORIAL HepG2 Assay for Estrogen Response Element (ERE) (AID 2282940); conditions: HepG2 ERE cis-reporter, Attagene RNA transcript; actives raise or lower the signal
Procedure, shortened: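 Cells used were human hepatoma HepG2, transfected with multiple reporter transcription units under cis-regulatory promoters. Reporter mRNA, read 24 h post-dosing via fluorescent RT-PCR products on capillary electrophoresis, was fitted bidirectionally relative to DMSO.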

[13] = ATG_Ets_CIS: Attagene CIS-FACTORIAL HepG2 Assay for human Erythroblast Transformation Specific (ETS) (AID 2282941); conditions: HepG2 ETS cis-reporter transcription; AC50: actives raise or lower the signal unless noted; outcome: actives raise or lower the signal unless noted
Procedure, shortened: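 Endogenous transcription factor activity read as reporter mRNA via RT-PCR and capillary electrophoresis, with gain or loss fitted bidirectionally against DMSO. Human HepG2 liver cells, transiently transfected CIS reporter constructs, 24 h exposure.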

[14] = biological target: Hepatocyte nuclear factor 3-beta (Homo sapiens) (UniProt Q9Y261); experiment: ATG_FoxA2_CIS: Attagene CIS-FACTORIAL HepG2 Assay for human Forkhead box A2 (FOXA2) (AID 2282942); conditions: HepG2 cis-reporter transcription factor activity, 24 h; actives raise or lower the signal
Sequence of Hepatocyte nuclear factor 3-beta (Homo sapiens) (Q9Y261 whole entry, looked up): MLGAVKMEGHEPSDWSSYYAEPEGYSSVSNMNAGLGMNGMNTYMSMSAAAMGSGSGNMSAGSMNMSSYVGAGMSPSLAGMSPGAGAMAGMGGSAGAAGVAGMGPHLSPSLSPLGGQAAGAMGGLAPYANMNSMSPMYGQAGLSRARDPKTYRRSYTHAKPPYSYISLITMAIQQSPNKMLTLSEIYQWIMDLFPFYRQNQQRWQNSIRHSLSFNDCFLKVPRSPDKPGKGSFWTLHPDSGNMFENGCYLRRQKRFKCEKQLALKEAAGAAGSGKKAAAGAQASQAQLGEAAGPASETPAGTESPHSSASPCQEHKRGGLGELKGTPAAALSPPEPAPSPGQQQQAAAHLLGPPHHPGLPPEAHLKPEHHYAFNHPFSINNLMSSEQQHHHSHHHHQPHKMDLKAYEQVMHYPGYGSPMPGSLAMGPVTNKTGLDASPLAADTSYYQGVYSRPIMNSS
Procedure, shortened: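 Readout: fluorescent reporter transcripts resolved by capillary electrophoresis after RT-PCR. Transiently transfected HepG2, 24 h compound exposure, endogenous TF activity at cis promoter elements. Gain or loss of signal fitted relative to DMSO.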

[15] = ATG_FoxO_CIS: Attagene CIS-FACTORIAL HepG2 Assay for human Forkhead box O (FoxO) (AID 2282943); conditions: HepG2 Attagene cis-reporter, FoxO element, mRNA; actives raise or lower the signal
Procedure, shortened: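 Values reflect reporter mRNA induction or loss in HepG2 cells 24 h post-dosing, fitted bidirectionally with DMSO as negative control and baseline. Detection used RT-PCR and fluorescence capillary electrophoresis.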

[16] = biological target: Bile acid receptor (Homo sapiens) (UniProt Q96RI1); experiment: ATG_IR1_CIS: Attagene CIS-FACTORIAL HepG2 Assay for human Nuclear Receptor Subfamily 1 Group H Member 4 (NR1H4), IR1 submotif (AID 2282946); conditions: IR1 reporter transcription, actives raise or lower the signal
Sequence of Bile acid receptor (Homo sapiens) (Q96RI1 whole entry, looked up): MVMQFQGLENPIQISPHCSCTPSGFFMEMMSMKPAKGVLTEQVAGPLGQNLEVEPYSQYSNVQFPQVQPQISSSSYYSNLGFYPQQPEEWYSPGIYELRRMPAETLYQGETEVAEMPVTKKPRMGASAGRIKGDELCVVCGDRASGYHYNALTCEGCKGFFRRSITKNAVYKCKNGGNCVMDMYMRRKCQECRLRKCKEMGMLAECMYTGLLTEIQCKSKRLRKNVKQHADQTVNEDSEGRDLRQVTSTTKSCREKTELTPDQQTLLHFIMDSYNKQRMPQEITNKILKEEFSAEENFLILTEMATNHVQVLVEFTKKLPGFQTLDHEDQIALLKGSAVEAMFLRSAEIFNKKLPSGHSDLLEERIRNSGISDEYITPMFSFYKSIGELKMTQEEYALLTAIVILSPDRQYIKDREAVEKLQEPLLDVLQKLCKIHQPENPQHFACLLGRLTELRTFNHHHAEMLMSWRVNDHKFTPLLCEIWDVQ
Procedure, shortened: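 Readout: reporter transcript levels by RT-PCR with fluorescent capillary electrophoresis, from HepG2 cells transiently transfected with multiplexed cis-regulated reporters and dosed 24 h. Gain- or loss-of-signal fitted versus DMSO negative control.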

[17] = ATG_GRE_CIS: Attagene CIS-FACTORIAL HepG2 Assay for human Glucocorticoid Response Elements (GRE) (AID 2282947); conditions: HepG2 GRE cis-reporter, Attagene multiplex mRNA; AC50: actives raise or lower the signal unless noted; outcome: actives raise or lower the signal unless noted
Procedure, shortened: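 Cells (HepG2) bearing transfected cis-promoter reporter transcription units were treated with chemical for 24 hours. Reporter mRNA was measured via RT-PCR with capillary electrophoresis, and activity was fitted in both directions relative to DMSO.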

[18] = ATG_ISRE_CIS: Attagene CIS-FACTORIAL HepG2 Assay for human Interferon Regulatory Factor 1 (IRF1) binding to an Interferon-Stimulated Response Element (ISRE) (AID 2282948); conditions: HepG2 ISRE cis-reporter (Attagene), mRNA transcription readout; actives raise or lower the signal
Procedure, shortened: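 Endogenous transcription factor activity read as reporter transcript abundance via RT-PCR and capillary electrophoresis. HepG2 cells transiently transfected, 24 h chemical exposure. Gain or loss fitted against DMSO baseline.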

[19] = ATG_GATA_CIS: Attagene CIS-FACTORIAL HepG2 Assay for human GATA Binding Protein (AID 2282944); conditions: HepG2 GATA cis-element reporter, Attagene multiplex mRNA; actives raise or lower the signal
Procedure, shortened: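 Endogenous transcription factor activity was captured through cis-promoter-driven reporters in transfected HepG2 cells. After 24 h exposure, reporter transcripts were quantified by RT-PCR with fluorescent capillary electrophoresis, and responses fitted both directions against DMSO.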

[20] = ATG_GLI_CIS: Attagene CIS-FACTORIAL HepG2 Assay for human Zinc Finger Protein GLI1 (AID 2282945); conditions: HepG2, Attagene cis-factorial reporter mRNA, GLI element; actives raise or lower the signal
Procedure, shortened: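 HepG2 cells transiently transfected with cis-promoter multiplexed reporter units report endogenous transcription factor activity. After 24 h chemical exposure, reporter mRNA was quantified by RT-PCR, 6-FAM labelling, HpaI digestion and capillary electrophoresis, with bidirectional fitting against DMSO.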

Measured: AC50

Clc1ccc(Nc2nnc(Cc3ccncc3)c3ccccc23)cc1
active: [3] 42 µM | [10] 16 µM
not listed: [19] | [20]
inactive: all other assays above

Brc1cc(Br)c(Oc2c(Br)cc(Br)c(Br)c2Br)cc1Br
not listed: [20]
inactive: all other assays above

CC=O
not listed: [20]
inactive: all other assays above

O=C(c1ccccc1)c1ccccc1
not listed: [12] | [16]
inactive: all other assays above

CC[N+](CC)(CC)Cc1ccccc1
not listed: [13] | [19]
inactive: all other assays above

COC1=CC(=O)C[C@@H](C)[C@]12Oc1c(Cl)c(OC)cc(OC)c1C2=O
not listed: [15] | [19]
inactive: all other assays above

Nc1ccc(O)c(C(=O)O)c1
active: [12] 12.3 µM
not listed: [13] | [15]
inactive: all other assays above

CCCCCCCCC1CCC(=O)O1 (stereo not given)
not listed: [18] | [19]
inactive: all other assays above

O=S(=O)(O)C(F)(F)C(F)(F)C(F)(F)C(F)(F)C(F)(F)C(F)(F)C(F)(F)C(F)(F)C(F)(F)C(F)(F)F
active: [1] 8.16 µM and 10.2 µM | [2] 50.1 µM and 45.9 µM | [3] 22.4 µM and 16.6 µM
not listed: [4] | [19]
inactive: all other assays above

NS(=O)(=O)O
not listed: [6] | [12] | [16]
inactive: all other assays above

Cc1ccc(S(=O)(=O)O)cc1
not listed: [12] | [16] | [17]
inactive: all other assays above

O=C1Cc2ccccc2N1c1c(Cl)cccc1Cl
active: [1] 66.4 µM | [5] 100 µM | [12] 6.29 µM | [16] 100 µM
not listed: [10] | [19] | [20]
inactive: all other assays above

FC(F)(F)C(F)(F)C(F)(F)C(F)(F)I
not listed: [10] | [13] | [20]
inactive: all other assays above

COc1cc([N+](=O)[O-])ccc1N
not listed: [10] | [13]
inactive: all other assays above
